In article PMC7862700, “An all-to-all approach to the identification of sequence-specific readers for epigenetic DNA modifications on cytosine”:

Experiments:
Test in all cases: DAPPL (digital affinity profiling via proximity ligation, sequencing); 10 mM Tris-HCl pH 7.5, 50 mM NaCl, 1 mM DTT, 4% glycerol, room temperature, 30 min; GST-TFs on glutathione beads, 16-mer random dsDNA library, 0.1% formaldehyde crosslink after washing; high values mean tight binding
Conditions in all cases: protein: recombinant; tags: N-terminal GST; dsDNA, one strand shown
FLI1 = target: T1, FLI1 (Homo sapiens, UniProt Q01543 1-452)
T1 sequence: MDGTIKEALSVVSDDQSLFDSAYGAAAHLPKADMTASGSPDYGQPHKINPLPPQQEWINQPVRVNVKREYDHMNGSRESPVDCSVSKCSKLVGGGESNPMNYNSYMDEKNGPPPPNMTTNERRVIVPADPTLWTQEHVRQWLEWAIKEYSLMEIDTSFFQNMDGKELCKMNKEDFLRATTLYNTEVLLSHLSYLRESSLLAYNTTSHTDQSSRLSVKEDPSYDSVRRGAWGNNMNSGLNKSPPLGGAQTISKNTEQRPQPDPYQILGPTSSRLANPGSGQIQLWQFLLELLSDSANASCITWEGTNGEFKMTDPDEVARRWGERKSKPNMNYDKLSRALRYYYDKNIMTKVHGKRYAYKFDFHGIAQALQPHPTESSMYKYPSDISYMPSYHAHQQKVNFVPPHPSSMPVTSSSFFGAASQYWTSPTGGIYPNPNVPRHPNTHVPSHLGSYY
Outline: (§1)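 Binding signal is defined as a hexamer's read frequency for one factor over its frequency for the tag-only sample. To obtain reads, GST-fused human transcription factors were expressed in yeast, captured on glutathione beads, barcoded with DNA and pooled with that sample. Pools met 200 nmole of a 16-mer random double-stranded DNA library in Tris/NaCl/DTT/glycerol buffer for 30 min at room temperature before washing, 0.1% formaldehyde crosslinking, proximity ligation (BsaI/T4 ligase, 1 h, 37 °C), PCR and Illumina NextSeq500 sequencing.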

ELK1 = target: T2, ELK1 (Homo sapiens, UniProt P19419 1-428)
T2 sequence: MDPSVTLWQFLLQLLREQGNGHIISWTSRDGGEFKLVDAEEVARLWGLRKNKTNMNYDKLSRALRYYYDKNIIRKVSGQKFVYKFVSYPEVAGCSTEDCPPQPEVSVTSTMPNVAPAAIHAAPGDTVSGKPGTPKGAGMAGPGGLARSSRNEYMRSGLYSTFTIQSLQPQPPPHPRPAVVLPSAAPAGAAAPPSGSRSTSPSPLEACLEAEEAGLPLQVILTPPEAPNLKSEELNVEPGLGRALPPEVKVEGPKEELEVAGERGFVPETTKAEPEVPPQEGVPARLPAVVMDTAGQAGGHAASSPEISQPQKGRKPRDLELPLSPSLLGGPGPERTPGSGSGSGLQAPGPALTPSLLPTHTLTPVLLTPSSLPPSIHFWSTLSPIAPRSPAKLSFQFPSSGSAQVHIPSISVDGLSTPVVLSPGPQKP
Outline: as §1

GABPA = target: T3, GABPA (Homo sapiens, UniProt Q06546 1-454)
T3 sequence: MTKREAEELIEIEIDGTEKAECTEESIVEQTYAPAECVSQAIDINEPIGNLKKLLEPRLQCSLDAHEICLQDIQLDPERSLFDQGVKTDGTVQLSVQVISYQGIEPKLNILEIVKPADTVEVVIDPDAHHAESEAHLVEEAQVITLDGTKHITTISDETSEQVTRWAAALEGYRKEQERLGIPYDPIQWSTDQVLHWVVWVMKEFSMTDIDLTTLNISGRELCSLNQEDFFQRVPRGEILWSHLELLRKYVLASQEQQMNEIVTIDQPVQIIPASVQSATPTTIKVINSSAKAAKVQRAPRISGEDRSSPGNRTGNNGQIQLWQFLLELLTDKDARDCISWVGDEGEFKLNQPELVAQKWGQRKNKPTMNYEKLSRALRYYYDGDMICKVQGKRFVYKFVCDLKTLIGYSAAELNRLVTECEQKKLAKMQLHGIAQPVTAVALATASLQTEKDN
Outline: as §1

ERG = target: T4, ERG (Homo sapiens, UniProt P11308 1-479)
T4 sequence: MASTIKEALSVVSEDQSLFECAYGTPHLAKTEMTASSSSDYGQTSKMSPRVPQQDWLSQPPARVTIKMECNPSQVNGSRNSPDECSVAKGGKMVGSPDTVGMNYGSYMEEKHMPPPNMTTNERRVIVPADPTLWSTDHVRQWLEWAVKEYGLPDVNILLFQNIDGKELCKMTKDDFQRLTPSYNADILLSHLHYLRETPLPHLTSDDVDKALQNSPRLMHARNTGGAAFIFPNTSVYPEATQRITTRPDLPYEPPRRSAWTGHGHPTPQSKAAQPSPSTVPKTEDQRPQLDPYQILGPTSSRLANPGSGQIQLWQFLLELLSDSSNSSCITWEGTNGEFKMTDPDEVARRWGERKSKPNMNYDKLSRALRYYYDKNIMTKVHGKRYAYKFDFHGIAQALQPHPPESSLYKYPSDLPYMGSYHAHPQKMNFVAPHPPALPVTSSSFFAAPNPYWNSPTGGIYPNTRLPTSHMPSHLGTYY
Outline: as §1

ELF1 = ELF1 (Homo sapiens, UniProt P32519 1-619)
Outline: as §1

EHF = target: T5, EHF (Homo sapiens, UniProt Q9NZC4 1-300)
T5 sequence: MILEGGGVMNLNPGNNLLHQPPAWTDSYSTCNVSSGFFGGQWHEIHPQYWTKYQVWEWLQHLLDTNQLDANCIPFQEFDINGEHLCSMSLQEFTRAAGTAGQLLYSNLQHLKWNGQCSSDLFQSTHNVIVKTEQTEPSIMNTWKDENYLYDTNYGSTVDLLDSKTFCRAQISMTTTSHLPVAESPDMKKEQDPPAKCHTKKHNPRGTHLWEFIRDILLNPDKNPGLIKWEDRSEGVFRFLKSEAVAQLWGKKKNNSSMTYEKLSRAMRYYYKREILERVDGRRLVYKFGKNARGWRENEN
Outline: as §1

SPI1 = SPI1 (Homo sapiens, UniProt P17947 1-270)
Outline: as §1

SPIB = SPIB (Homo sapiens, UniProt Q01892 1-262)
Outline: as §1

ELK3 = target: T6, ELK3 (Homo sapiens, UniProt P41970 1-407)
T6 sequence: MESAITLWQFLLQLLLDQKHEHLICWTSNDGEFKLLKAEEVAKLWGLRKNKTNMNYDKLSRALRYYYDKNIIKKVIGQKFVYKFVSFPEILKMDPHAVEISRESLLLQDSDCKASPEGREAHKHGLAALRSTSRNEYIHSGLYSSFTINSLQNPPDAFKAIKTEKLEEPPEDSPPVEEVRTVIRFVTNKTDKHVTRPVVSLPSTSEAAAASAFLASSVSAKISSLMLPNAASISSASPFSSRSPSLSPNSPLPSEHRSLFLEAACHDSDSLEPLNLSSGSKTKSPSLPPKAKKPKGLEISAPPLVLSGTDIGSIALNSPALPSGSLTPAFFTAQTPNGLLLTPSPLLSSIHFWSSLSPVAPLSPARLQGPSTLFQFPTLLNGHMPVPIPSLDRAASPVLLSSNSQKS
Outline: as §1

Chain of ELF1 (P32519 whole entry): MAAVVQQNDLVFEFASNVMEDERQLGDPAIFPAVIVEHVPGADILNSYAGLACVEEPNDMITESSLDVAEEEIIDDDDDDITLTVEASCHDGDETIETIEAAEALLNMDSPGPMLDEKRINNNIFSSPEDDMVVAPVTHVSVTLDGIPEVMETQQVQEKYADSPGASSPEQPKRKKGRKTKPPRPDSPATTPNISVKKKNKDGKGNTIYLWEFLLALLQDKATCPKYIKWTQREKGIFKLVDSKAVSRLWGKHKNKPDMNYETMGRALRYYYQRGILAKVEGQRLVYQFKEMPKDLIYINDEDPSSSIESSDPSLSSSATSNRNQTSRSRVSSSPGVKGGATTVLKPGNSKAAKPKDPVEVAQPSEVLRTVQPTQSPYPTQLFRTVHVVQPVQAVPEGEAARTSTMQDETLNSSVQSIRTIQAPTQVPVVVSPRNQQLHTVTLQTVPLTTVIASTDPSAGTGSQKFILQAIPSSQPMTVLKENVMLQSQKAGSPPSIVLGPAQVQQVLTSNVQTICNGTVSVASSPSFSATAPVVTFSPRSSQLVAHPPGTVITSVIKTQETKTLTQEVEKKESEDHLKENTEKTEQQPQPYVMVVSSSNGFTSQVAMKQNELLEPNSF
Chain of SPIB (Q01892 whole entry): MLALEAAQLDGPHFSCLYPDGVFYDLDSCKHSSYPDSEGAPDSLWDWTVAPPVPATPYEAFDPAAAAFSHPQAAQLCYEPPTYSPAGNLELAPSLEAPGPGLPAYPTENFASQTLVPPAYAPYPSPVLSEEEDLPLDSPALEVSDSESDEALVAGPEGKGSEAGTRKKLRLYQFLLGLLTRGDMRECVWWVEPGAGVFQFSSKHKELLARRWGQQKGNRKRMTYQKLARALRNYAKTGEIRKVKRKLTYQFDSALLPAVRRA

ATGCAA
binding signal (FLI1): 1.32 fold enrichment (6-mer frequency, TF over GST control)
binding signal (ELK1): 1.26 fold enrichment (6-mer frequency, TF over GST control)
binding signal (GABPA): 1.27 fold enrichment (6-mer frequency, TF over GST control)
binding signal (ERG): 1.29 fold enrichment (6-mer frequency, TF over GST control)
binding signal (ELF1): 1.25 fold enrichment (6-mer frequency, TF over GST control)
binding signal (EHF): 1.25 fold enrichment (6-mer frequency, TF over GST control)
binding signal (SPI1): 1.2 fold enrichment (6-mer frequency, TF over GST control)
binding signal (SPIB): 1.26 fold enrichment (6-mer frequency, TF over GST control)
binding signal (ELK3): 1.18 fold enrichment (6-mer frequency, TF over GST control)

TTAAAC
binding signal (FLI1): 1.22 fold enrichment (6-mer frequency, TF over GST control)
binding signal (ELK1): 1.18 fold enrichment (6-mer frequency, TF over GST control)
binding signal (GABPA): 1.2 fold enrichment (6-mer frequency, TF over GST control)
binding signal (ERG): 1.25 fold enrichment (6-mer frequency, TF over GST control)
binding signal (ELF1): 1.23 fold enrichment (6-mer frequency, TF over GST control)
binding signal (EHF): 1.26 fold enrichment (6-mer frequency, TF over GST control)
binding signal (SPI1): 1.24 fold enrichment (6-mer frequency, TF over GST control)
binding signal (SPIB): 1.26 fold enrichment (6-mer frequency, TF over GST control)
binding signal (ELK3): 1.31 fold enrichment (6-mer frequency, TF over GST control)

ATCTGG
binding signal (FLI1): 1.19 fold enrichment (6-mer frequency, TF over GST control)
binding signal (ELK1): 1.01 fold enrichment (6-mer frequency, TF over GST control)
binding signal (GABPA): 1.17 fold enrichment (6-mer frequency, TF over GST control)
binding signal (ERG): 1.14 fold enrichment (6-mer frequency, TF over GST control)
binding signal (ELF1): 1.18 fold enrichment (6-mer frequency, TF over GST control)
binding signal (EHF): 1.12 fold enrichment (6-mer frequency, TF over GST control)
binding signal (SPI1): 1.12 fold enrichment (6-mer frequency, TF over GST control)
binding signal (SPIB): 1.14 fold enrichment (6-mer frequency, TF over GST control)
binding signal (ELK3): 1.09 fold enrichment (6-mer frequency, TF over GST control)

TATTCC
binding signal (FLI1): 1.65 fold enrichment (6-mer frequency, TF over GST control)
binding signal (ELK1): 1.68 fold enrichment (6-mer frequency, TF over GST control)
binding signal (GABPA): 1.6 fold enrichment (6-mer frequency, TF over GST control)
binding signal (ERG): 1.52 fold enrichment (6-mer frequency, TF over GST control)
binding signal (ELF1): 1.59 fold enrichment (6-mer frequency, TF over GST control)
binding signal (EHF): 1.58 fold enrichment (6-mer frequency, TF over GST control)
binding signal (SPI1): 1.48 fold enrichment (6-mer frequency, TF over GST control)
binding signal (SPIB): 1.49 fold enrichment (6-mer frequency, TF over GST control)
binding signal (ELK3): 1.56 fold enrichment (6-mer frequency, TF over GST control)

ATCCCC
binding signal (FLI1): 1.47 fold enrichment (6-mer frequency, TF over GST control)
binding signal (ELK1): 1.46 fold enrichment (6-mer frequency, TF over GST control)
binding signal (GABPA): 1.35 fold enrichment (6-mer frequency, TF over GST control)
binding signal (ERG): 1.52 fold enrichment (6-mer frequency, TF over GST control)
binding signal (ELF1): 1.5 fold enrichment (6-mer frequency, TF over GST control)
binding signal (EHF): 1.46 fold enrichment (6-mer frequency, TF over GST control)
binding signal (SPI1): 1.39 fold enrichment (6-mer frequency, TF over GST control)
binding signal (SPIB): 1.39 fold enrichment (6-mer frequency, TF over GST control)
binding signal (ELK3): 1.2 fold enrichment (6-mer frequency, TF over GST control)

AAAATG
binding signal (FLI1): 1.17 fold enrichment (6-mer frequency, TF over GST control)
binding signal (ELK1): 1.15 fold enrichment (6-mer frequency, TF over GST control)
binding signal (GABPA): 1.16 fold enrichment (6-mer frequency, TF over GST control)
binding signal (ERG): 1.2 fold enrichment (6-mer frequency, TF over GST control)
binding signal (ELF1): 1.15 fold enrichment (6-mer frequency, TF over GST control)
binding signal (EHF): 1.21 fold enrichment (6-mer frequency, TF over GST control)
binding signal (SPI1): 1.37 fold enrichment (6-mer frequency, TF over GST control)
binding signal (SPIB): 1.26 fold enrichment (6-mer frequency, TF over GST control)
binding signal (ELK3): 1.18 fold enrichment (6-mer frequency, TF over GST control)

CCTTTA
binding signal (FLI1): 1.36 fold enrichment (6-mer frequency, TF over GST control)
binding signal (ELK1): 1.4 fold enrichment (6-mer frequency, TF over GST control)
binding signal (GABPA): 1.37 fold enrichment (6-mer frequency, TF over GST control)
binding signal (ERG): 1.21 fold enrichment (6-mer frequency, TF over GST control)
binding signal (ELF1): 1.36 fold enrichment (6-mer frequency, TF over GST control)
binding signal (EHF): 1.29 fold enrichment (6-mer frequency, TF over GST control)
binding signal (SPI1): 1.45 fold enrichment (6-mer frequency, TF over GST control)
binding signal (SPIB): 1.3 fold enrichment (6-mer frequency, TF over GST control)
binding signal (ELK3): 1.21 fold enrichment (6-mer frequency, TF over GST control)

TTCAAG
binding signal (FLI1): 1.22 fold enrichment (6-mer frequency, TF over GST control)
binding signal (ELK1): 1.22 fold enrichment (6-mer frequency, TF over GST control)
binding signal (GABPA): 1.25 fold enrichment (6-mer frequency, TF over GST control)
binding signal (ERG): 1.24 fold enrichment (6-mer frequency, TF over GST control)
binding signal (ELF1): 1.28 fold enrichment (6-mer frequency, TF over GST control)
binding signal (EHF): 1.3 fold enrichment (6-mer frequency, TF over GST control)
binding signal (SPI1): 1.2 fold enrichment (6-mer frequency, TF over GST control)
binding signal (SPIB): 1.29 fold enrichment (6-mer frequency, TF over GST control)
binding signal (ELK3): 1.22 fold enrichment (6-mer frequency, TF over GST control)
